Test results from the supplement of paper PMC6897291.

Tested on: U-2932
Assay: growth inhibition by drug plus 177Lu-lilotomab satetraxetan (1 - RLU/untreated control) (fraction); higher = stronger inhibition
Conditions: 177Lu-lilotomab satetraxetan 1 ug/ml
Procedure, shortened: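 Plates pre-printed with the Selleck Cambridge Cancer Compound library at 10/100 nM (RIVA) or 10/1,000 nM (U-2932) received 3,000 cells/well. These cells had been washed after 18 h untreated or with a radiolabelled anti-CD37 antibody conjugate (~600 MBq/mg; 0.5 µg/ml RIVA, 1 µg/ml U-2932). Growth inhibition was obtained from RealTime-Glo luminescence in relation to untreated no-drug wells. Each daily read from day 3, taken after 1 h at 37°C, was converted as 1 − RLU/mean of 48 such wells per plate.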

SMILES	growth inhibition by drug plus 177Lu-lilotomab satetraxetan (10 nM, time (day): 3)	growth inhibition by drug plus 177Lu-lilotomab satetraxetan (10 nM, time (day): 4)	growth inhibition by drug plus 177Lu-lilotomab satetraxetan (10 nM, time (day): 5)	growth inhibition by drug plus 177Lu-lilotomab satetraxetan (10 nM, time (day): 6)	growth inhibition by drug plus 177Lu-lilotomab satetraxetan (1000 nM, time (day): 3)	growth inhibition by drug plus 177Lu-lilotomab satetraxetan (1000 nM, time (day): 4)	growth inhibition by drug plus 177Lu-lilotomab satetraxetan (1000 nM, time (day): 5)	growth inhibition by drug plus 177Lu-lilotomab satetraxetan (1000 nM, time (day): 6)
CC(O)(CS(=O)(=O)c1ccc(F)cc1)C(=O)Nc1ccc(C#N)c(C(F)(F)F)c1 (stereo not drawn) [Bicalutamide (Casodex)]	0.0109	0.0278	0.0445	0.0662	-0.0729	0.0514	0.0207	-0.0101
N[C@@H](Cc1ccc(N(CCCl)CCCl)cc1)C(=O)O [Melphalan]	0.0197	0.0283	0.0541	0.143	0.00364	0.0898	0.0598	0.0846
Cn1cc(C2=C(c3cn(C4CCN(Cc5ccccn5)CC4)c4ccccc34)C(=O)NC2=O)c2ccccc21	-0.0756	-0.00933	0.0275	0.128	-0.0807	-0.0188	0.0211	0.21
O=C(Oc1ccc([N+](=O)[O-])cc1)N1CCC(C(O)(c2ccc3c(c2)OCO3)c2ccc3c(c2)OCO3)CC1	-0.0245	0.00325	0.0178	0.11	-0.0484	0.0258	0.0163	0.077
CC1=C2C[C@H]3[C@@H](CC=C4C[C@@H](O)CC[C@@]43C)[C@@H]2CC[C@]12O[C@@H]1C[C@H](C)CN[C@H]1[C@H]2C [Cyclopamine]	0.0717	0.0954	0.107	0.127	-0.0532	0.0394	0.0391	0.0669
CCC1(c2ccc(N)cc2)CCC(=O)NC1=O (stereo not drawn) [Aminoglutethimide (Cytadren)]	-0.0302	0.0116	0.0252	0.0218	-0.00688	0.0339	0.0642	0.126
